According to PubChem BioAssay AID1159580 (chemical genetic matrix, 2015):
Screen size: about 5,500 compounds; about 2,000 (36%) were called active. Another 18% or so got no clear call; they are omitted. Cut-off read from the data, not from the text of the source: active = normalized growth mostly below about 0.91 (no sharp cut-off); inconclusive = no clear call, values can overlap the other calls; inactive = mostly above about 0.92. The list shows a part of the results.

Experiment: chemical genetic growth profiling, strain panel (AID 1159580);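 note: tested at 20 µM; growth read once vehicle control cultures reached saturation at 30 °C; 1 = growth at the plate median or of vehicle wells; lower values mean less growth of the strain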
Settings: growth OD
[1] = S. cerevisiae deletion strains, locus YMR263W, strain SAP30, hits give low values
[2] = S. cerevisiae deletion strains, locus YNL153C, strain GIM3, hits give low values
[3] = S. cerevisiae deletion strains, locus YAL013W, strain DEP1, hits give low values
[4] = S. cerevisiae deletion strains, locus YBR229C, strain ROT2, hits give low values
[5] = S. cerevisiae deletion strains, locus YDL101C, strain DUN1, hits give low values
[6] = S. cerevisiae deletion strains, locus YDR150W, strain NUM1, hits give low values
[7] = S. cerevisiae deletion strains, locus YEL061C, strain CIN8, hits give low values
[8] = S. cerevisiae deletion strains, locus YGR078C, strain PAC10, hits give low values
[9] = S. cerevisiae deletion strains, locus YHR030C, strain SLT2, hits give low values
[10] = S. cerevisiae deletion strains, locus YHR087W, strain rtc3, hits give low values
[11] = S. cerevisiae deletion strains, locus YJL187C, strain SWE1, hits give low values
[12] = S. cerevisiae deletion strains, locus YJR043C, strain POL32, hits give low values
[13] = S. cerevisiae deletion strains, locus YJR075W, strain HOC1, hits give low values
[14] = S. cerevisiae deletion strains, locus YLR039C, strain RIC1, hits give low values
[15] = S. cerevisiae deletion strains, locus YLR058C, strain SHM2 (second series), hits give low values
[16] = S. cerevisiae deletion strains, locus YLR085C, strain ARP6, hits give low values
[17] = S. cerevisiae deletion strains, locus YLR262C, strain YPT6, hits give low values
[18] = S. cerevisiae deletion strains, locus YML094W, strain GIM5, hits give low values
[19] = S. cerevisiae deletion strains, locus YMR219W, strain ESC1, hits give low values
[20] = S. cerevisiae deletion strains, locus YNL298W, strain CLA4 (second series), hits give low values
[21] = S. cerevisiae deletion strains, locus YNL322C, strain KRE1, hits give low values
[22] = S. cerevisiae deletion strains, locus YNR030W, strain Alg12, hits give low values
[23] = S. cerevisiae deletion strains, locus YPL055C, strain LGE1, hits give low values
[24] = S. cerevisiae deletion strains, locus YPL241C, strain CIN2, hits give low values
[25] = S. cerevisiae deletion strains, locus YPR135W, strain CTF4, hits give low values

Measured: normalized growth

Nc1nc(OCc2ccccc2)c2[nH]cnc2n1
inactive: S. cerevisiae deletion strains, locus YAL040C, strain CLN3, hits give low values 0.994 | S. cerevisiae deletion strains, locus YCL061C, strain MRC1 (second series), hits give low values 1 | S. cerevisiae deletion strains, locus YDR363W, strain ESC2, hits give low values 1.02 | S. cerevisiae deletion strains, locus YER002W, strain NOP16, hits give low values 1 | [1] 1 | [2] 0.999 | S. cerevisiae deletion strains, locus YNL175C, strain NOP13, hits give low values 0.982 | S. cerevisiae deletion strains, locus YNL197C, strain WHI3, hits give low values 0.984 | S. cerevisiae deletion strains, locus YNL224C, strain SQS1, hits give low values 1.02 | S. cerevisiae deletion strains, locus YOR083W, strain WHI5 (second series), hits give low values 1.01

O=[N+]([O-])c1ccc(N2CCCCC2)nc1N1CCCCC1
active: [9] 0.587 | [14] 0.581 | [16] 0.568 | [17] 0.59 | [19] 0.944 | [2] 0.909 | [21] 0.921 | [24] 0.803 | [25] 0.587
inactive: [3] 0.967 | [4] 0.96 | [5] 0.978 | [6] 0.961 | [7] 0.95 | [8] 0.963 | S. cerevisiae deletion strains, locus YGR229C, strain SMI1, hits give low values 0.961 | [10] 0.943 | [11] 0.954 | [12] 0.977 | [13] 0.914 | [15] 0.954 | [18] 0.9 | [1] 0.95 | [20] 0.906 | [22] 0.89 | [23] 0.908

O=[N+]([O-])c1cc(C(F)(F)F)c(N2CCCCC2)cc1N1CCCCC1
inactive: [3] 0.996 | [4] 0.994 | [5] 1.03 | [6] 1.01 | [7] 0.967 | [8] 1.01 | [9] 1.01 | [10] 0.98 | [11] 0.977 | [12] 1.01 | [13] 0.996 | [14] 0.864 | [15] 0.974 | [16] 0.915 | [17] 0.972 | [18] 0.973 | [19] 0.983 | [1] 1.01 | S. cerevisiae deletion strains, locus YMR307W, strain GAS1, hits give low values 1.02 | [2] 1.03 | [20] 1.03 | [21] 0.989 | [22] 0.989 | [23] 0.978 | [24] 1.02 | [25] 0.977 | S. cerevisiae strains, strain wild type, hits give low values 0.992

CCCCC/C=C/CCC(=O)N[C@H]1[C@H](Oc2c3cc4cc2Oc2ccc(cc2Cl)[C@@H](O[C@@H]2O[C@H](CO)[C@@H](O)[C@H](O)[C@H]2NC(C)=O)[C@@H]2NC(=O)[C@H](NC(=O)[C@@H]4NC(=O)[C@H]4NC(=O)C(Cc5ccc(c(Cl)c5)O3)NC(=O)[C@H](N)c3ccc(O)c(c3)Oc3cc(O)cc4c3)c3ccc(O)c(c3)-c3c(OC4O[C@H](CO)[C@@H](O)[C@H](O)[C@@H]4O)cc(O)cc3[C@@H](C(=O)O)NC2=O)O[C@H](CO)[C@@H](O)[C@@H]1O (stereo partly drawn)
inactive: S. cerevisiae deletion strains, locus YAL021C, strain ccr4, hits give low values 1 | S. cerevisiae deletion strains, locus YAL026C, strain drs2, hits give low values 1 | S. cerevisiae deletion strains, locus YAL030W, strain snc1, hits give low values 0.995 | S. cerevisiae deletion strains, locus YBL061C, strain skt5, hits give low values 0.987 | S. cerevisiae deletion strains, locus YBR009C, strain hhf1, hits give low values 0.996 | S. cerevisiae deletion strains, locus YBR023C, strain chs3, hits give low values 0.998 | S. cerevisiae deletion strains, locus YBR171W, strain sec66, hits give low values 1 | S. cerevisiae deletion strains, locus YBR231C, strain swc5, hits give low values 0.991 | S. cerevisiae deletion strains, locus YBR279W, strain paf1, hits give low values 0.997 | S. cerevisiae deletion strains, locus YCL011C, strain gbp2, hits give low values 1.01 | S. cerevisiae deletion strains, locus YCL016C, strain dcc1, hits give low values 0.995 | S. cerevisiae deletion strains, locus YCL061C, strain MRC1, hits give low values 0.999 | S. cerevisiae deletion strains, locus YCL069W, strain vba3, hits give low values 0.996 | S. cerevisiae deletion strains, locus YCR088W, strain abp1, hits give low values 1.01 | S. cerevisiae deletion strains, locus YDL005C, strain med2, hits give low values 0.995 | S. cerevisiae deletion strains, locus YDL040C, strain nat1, hits give low values 1 | S. cerevisiae deletion strains, locus YDR001C, strain nth1, hits give low values 1 | S. cerevisiae deletion strains, locus YDR069C, strain doa4, hits give low values 1 | S. cerevisiae deletion strains, locus YDR137W, strain rgp1, hits give low values 1.01 | S. cerevisiae deletion strains, locus YDR159W, strain sac3, hits give low values 0.977 | S. cerevisiae deletion strains, locus YDR195W, strain ref2 0.918 | S. cerevisiae deletion strains, locus YDR297W, strain sur2, hits give low values 0.998 | S. cerevisiae deletion strains, locus YDR334W, strain swr1, hits give low values 1.01 | S. cerevisiae deletion strains, locus YDR335W, strain msn5, hits give low values 0.998 | S. cerevisiae deletion strains, locus YDR392W, strain spt3, hits give low values 0.967 | S. cerevisiae deletion strains, locus YEL003W, strain gim4, hits give low values 0.989 | S. cerevisiae deletion strains, locus YEL037C, strain rad23, hits give low values 1.05 | S. cerevisiae deletion strains, locus YEL061C, strain CIN8 (second series), hits give low values 0.999 | S. cerevisiae deletion strains, locus YER015W, strain faa2, hits give low values 0.999 | S. cerevisiae deletion strains, locus YER016W, strain bim1, hits give low values 1.01 | S. cerevisiae deletion strains, locus YER111C, strain swi4, hits give low values 0.987 | S. cerevisiae deletion strains, locus YER155C, strain BEM2 (second series), hits give low values 1.01 | S. cerevisiae deletion strains, locus YFR010W, strain ubp6, hits give low values 1.03 | S. cerevisiae deletion strains, locus YGL167C, strain pmr1, hits give low values 0.993 | S. cerevisiae deletion strains, locus YGL173C, strain kem1, hits give low values 0.994 | S. cerevisiae deletion strains, locus YGL227W, strain vid30, hits give low values 1 | S. cerevisiae deletion strains, locus YGL240W, strain doc1, hits give low values 0.973 | S. cerevisiae deletion strains, locus YGL253W, strain hxk2, hits give low values 1 | S. cerevisiae deletion strains, locus YHR013C, strain ard1, hits give low values 0.981 | S. cerevisiae deletion strains, locus YHR027C, strain rpn1, hits give low values 1 | [9] 0.964 | S. cerevisiae deletion strains, locus YHR079C, strain IRE1, hits give low values 0.956 | S. cerevisiae deletion strains, locus YHR142W, strain chs7, hits give low values 1.03 | S. cerevisiae deletion strains, locus YJL092W, strain hpr5, hits give low values 1 | S. cerevisiae deletion strains, locus YJL095W, strain BCK1 (second series), hits give low values 1 | S. cerevisiae deletion strains, locus YJL095W, strain BCK1, hits give low values 0.956 | S. cerevisiae deletion strains, locus YJL115W, strain asf1, hits give low values 0.996 | S. cerevisiae deletion strains, locus YJL129C, strain trk1, hits give low values 1 | S. cerevisiae deletion strains, locus YJL154C, strain vps35, hits give low values 1.01 | S. cerevisiae deletion strains, locus YJL164C, strain tpk1, hits give low values 1.01 | S. cerevisiae deletion strains, locus YJL166W, strain qcr8, hits give low values 0.993 | [11] 1 | S. cerevisiae deletion strains, locus YJR066W, strain TOR1, hits give low values 0.935 | S. cerevisiae deletion strains, locus YKL160W, strain elf1, hits give low values 0.995 | S. cerevisiae deletion strains, locus YKR026C, strain gcn3, hits give low values 0.99 | S. cerevisiae deletion strains, locus YKR091W, strain srl3, hits give low values 0.996 | S. cerevisiae deletion strains, locus YLL001W, strain dnm1, hits give low values 1.02 | S. cerevisiae deletion strains, locus YLL026W, hits give low values 0.996 | S. cerevisiae deletion strains, locus YLL041C, strain sdh2, hits give low values 1 | S. cerevisiae deletion strains, locus YLR027C, strain aat2, hits give low values 1.01 | S. cerevisiae deletion strains, locus YLR113W, strain HOG1, hits give low values 0.942 | S. cerevisiae deletion strains, locus YLR221C, strain rsa3, hits give low values 1.01 | S. cerevisiae deletion strains, locus YLR258W, strain gsy2, hits give low values 1.01 | S. cerevisiae deletion strains, locus YLR262C, strain YPT6 (second series), hits give low values 1.01 | S. cerevisiae deletion strains, locus YLR320W, strain mms22, hits give low values 0.988 | S. cerevisiae deletion strains, locus YLR342W, strain FKS1, hits give low values 0.988 | S. cerevisiae deletion strains, locus YLR357W, strain rsc2, hits give low values 1 | S. cerevisiae deletion strains, locus YLR370C, strain arc18, hits give low values 1 | S. cerevisiae deletion strains, locus YLR384C, strain iki3, hits give low values 1 | S. cerevisiae deletion strains, locus YML120C, strain ndi1, hits give low values 1.01 | S. cerevisiae deletion strains, locus YMR058W, strain fet3, hits give low values 1 | S. cerevisiae deletion strains, locus YMR125W, strain sto1, hits give low values 1.01 | S. cerevisiae deletion strains, locus YMR129W, hits give low values 0.998 | S. cerevisiae deletion strains, locus YMR205C, strain PFK2, hits give low values 0.993 | S. cerevisiae deletion strains, locus YMR231W, strain pep5, hits give low values 0.991 | S. cerevisiae deletion strains, locus YNL071W, strain lat1, hits give low values 1 | S. cerevisiae deletion strains, locus YNL183C, strain NPR1, hits give low values 0.936 | S. cerevisiae deletion strains, locus YNL209W, strain ssb2, hits give low values 1 | S. cerevisiae deletion strains, locus YNL248C, strain rpa49, hits give low values 1.01 | S. cerevisiae deletion strains, locus YNL322C, strain KRE1 (second series), hits give low values 0.991 | S. cerevisiae deletion strains, locus YNR049C, strain mso1, hits give low values 1.01 | S. cerevisiae deletion strains, locus YOR001W, strain rrp6, hits give low values 1.01 | S. cerevisiae deletion strains, locus YOR070C, strain gyp1, hits give low values 1.02 | S. cerevisiae deletion strains, locus YOR080W, strain dia2, hits give low values 0.98 | S. cerevisiae deletion strains, locus YOR083W, strain WHI5, hits give low values 1 | S. cerevisiae deletion strains, locus YOR106W, strain vam3, hits give low values 1.02 | S. cerevisiae deletion strains, locus YOR231W, strain MKK1, hits give low values 0.961 | S. cerevisiae deletion strains, locus YOR265W, strain rbl2, hits give low values 1 | S. cerevisiae deletion strains, locus YOR270C, strain vph1, hits give low values 0.993 | S. cerevisiae deletion strains, locus YOR290C, strain snf2, hits give low values 1.01 | S. cerevisiae deletion strains, locus YPL051W, strain arl3, hits give low values 1.01 | S. cerevisiae deletion strains, locus YPL078C, strain atp4, hits give low values 0.999 | S. cerevisiae deletion strains, locus YPL106C, strain sse1, hits give low values 0.971 | S. cerevisiae deletion strains, locus YPL240C, strain hsp82, hits give low values 0.999 | S. cerevisiae deletion strains, locus YPL256C, strain CLN2, hits give low values 0.946
